# Assay results reported in PubChem BioAssay (EPA / NIEHS).
# Values joined by “and” are separate entries in the source; they are usually repeats but may differ in a detail not shown here. Equal values may be shown once. Some compounds were tested as several samples or in several runs, with calls that do not always agree. Active and inactive are the calls of the source. The calls were made as follows: active = hit-call score of the fitted dose curve at least 0.9, where 1 is the maximum; inactive = score below 0.9.
# Experiment: ATG_CMV_CIS: Attagene CIS-FACTORIAL HepG2 Assay for human CMV (Internal Marker) (AID 2282928);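 also: endpoint acts as a background internal control marker rather than a target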
# Conditions: HepG2 CMV promoter reporter, transcription factor profiling; actives raise or lower the signal
# In short: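 Readout: fluorescent reporter cDNA fragments separated by capillary electrophoresis after RT-PCR and HpaI cut. Cells: HepG2 carrying transfected cis-promoter reporter constructs, dosed 24 h. Endpoint serves as background internal-marker control, fit bidirectionally versus DMSO.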
Structure (SMILES),AC50,outcome
CC(C)(C)CC(C)(C)c1ccc(O)c(-n2nc3ccccc3n2)c1,61.4 µM (active),–
CC(=O)NC1(c2cccc(F)c2)CCN(CC[C@@]2(c3ccc(Cl)c(Cl)c3)CN(c3ccccc3)C(=O)CO2)CC1,45.2 µM (active),–
CCc1ccc(CCOc2ccc(CC3SC(=O)NC3=O)cc2)nc1 (stereo not drawn),–,inactive
CCOC(=O)CC(O)(CC(=O)OCC)C(=O)OCC,–,inactive
Oc1cc2ccccc2c2ccccc12,–,inactive
CC[C@H](C)[C@@H](C(=O)O)n1sc2ccccc2c1=O,–,inactive
CCCCC[C@H](O)CC(=O)CCc1ccc(O)c(OC)c1,–,inactive
CN1CCN(c2ccccc2/C=C2\SCCN(c3ccc(Cl)c(Cl)c3)C2=O)CC1,–,inactive
Cc1oc(-c2ccccc2)nc1CCOc1ccc(C[C@H](Nc2ccccc2C(=O)c2ccccc2)C(=O)O)cc1,–,inactive
CCc1nn(C2CCCCC2)c2cc(C3(C#N)CCC(C(=O)O)CC3)ccc12 (stereo not drawn),–,inactive
CC[C@H](c1ccc(O)cc1)[C@@H](CC)c1ccc(O)cc1,12.5 µM (active) and 11.1 µM (active) and 7.79 µM (active),–
N#C[C@@H]1CC(F)(F)CN1C(=O)CNC1CC2CCC(C1)N2c1ncccn1 (stereo partly drawn),–,inactive
CCCCCCCCCCCCc1ccccc1S(=O)(=O)O,–,inactive
OCCC(F)(F)C(F)(F)C(F)(F)C(F)(F)C(F)(F)C(F)(F)C(F)(F)C(F)(F)F,–,inactive
C[C@@H]1C[C@H]2[C@@H]3CCC4=CC(=O)C=C[C@]4(C)[C@@]3(F)[C@@H](O)C[C@]2(C)[C@@]1(O)C(=O)COP(=O)(O)O,–,inactive
COCC(C)O (stereo not drawn),–,inactive
OC1CCCCC1,–,inactive
O=[N+]([O-])c1ccc(O)cc1,–,inactive

Structure (SMILES),AC50,outcome
CC(C)(C)c1cc(C(C)(C)C)c(O)c(C(C)(C)C)c1,74.9 µM (active),inactive
O=C(OCCOCCOC(=O)c1ccccc1)c1ccccc1,–,inactive
CCC(C)(C)C1CCC(O)CC1 (stereo not drawn),–,inactive
Cc1cc(CCN2CCN(c3nsc4ccccc34)CC2)cc2c1NC(=O)CC2(C)C,–,inactive
c1ccc2cc3c(ccc4ccccc43)cc2c1,–,inactive
CCCOC(=O)c1ccc(O)cc1,121 µM (active),inactive
CN1CCC[C@H]1c1cccnc1,–,inactive
NC(=O)N(O)[C@@H]1C=C[C@H](Oc2cccc(Oc3ccc(F)cc3)c2)C1,7.56 µM (active),–
COC(=O)CCCCC(=O)OC,–,inactive
CC(O)CO (stereo not drawn),–,inactive
O=C(O)Cc1cc(I)c(Oc2cc(I)c(O)c(I)c2)c(I)c1,22.4 µM (active) and 16.7 µM (active),–
CC(=O)CC(C)(C)O,–,inactive
CCN(CC)CCNc1ccc(CNC=O)c2sc3ccc(OC)cc3c(=O)c12,–,inactive
CCCCC(CC)COC(=O)CCCCC(=O)OCc1ccccc1 (stereo not drawn),–,inactive
CC#C[C@]1(O)CC[C@H]2[C@@H]3CCC4=CC(=O)CCC4=C3[C@@H](c3ccc(N(C)C)cc3)C[C@@]21C,56.9 µM (active),inactive
c1ccc2c(c1)Cc1ccccc1-2,–,inactive
CCCCCCCCOC(=O)CCCCCCCCC(=O)OCCCCCCCC,–,inactive
